# From PubChem BioAssay (Tox21)
# Inconclusive results are not listed. Entries that show only a call come without a potency. Activity calls are given as the source filed them. Calls come from the whole dose curve; as a rule, active = well fitted cell-killing curve with a large enough effect in the repeat runs; inconclusive = weak or mixed curves, or effect the other way; inactive = no such curve, though single readings can be large or run the other way.
# Assay: qHTS assay to identify small molecule agonists of the vitamin D receptor (VDR) signaling pathway - cell viability counter screen (AID 743224); note: nearly all actives have a fitted effect of over 50% in size
# Conditions: VDR-bla HEK293T viability, CellTiter-Glo luminescence, 16 h; series mostly up to 62.6 µM
# Excerpt: U.S. Tox21 Program National Center for Advancing Translational Sciences [NCATS] NIH Chemical Genomics Center [NCGC] U.S. Environmental Protection Agency [EPA] National Institutes of Environmental Health Sciences [NIEHS] National Toxicology Program [NTP] U.S. Food and Drug Administration [FDA] Tox21 Assay Overview: The vitamin D receptor (VDR), a member of nuclear hormone receptor superfamily, plays a critical role in calcium homeostasis and bone metabolism. It is also involved in cell differentiation and growth, and thrombogenicity. […] The cytotoxicity of the Tox21 compound library against the VDR-bla cell line was tested in parallel by measuring the cell viability using CellTiter-Glo assay (Promega, Madison, WI) in the same wells.
# Tox21 Assay Protocol Summary: VDR-bla cells were dispensed at 2,000 cells/6 uL/well into black wall/clear-bottom 1536-well plates using a Multidrop Combi (Thermo Fisher Scientific, Waltham, MA) dispenser. After the assay plates were incubated at a 37C and 5% CO2 for 4 h, 23 nL of compounds dissolved in DMSO, positive controls or DMSO only was transferred to the assay plate by a Pintool station (Kalypsys, San Diego, CA). The plates were incubated at 37C and 5% CO2 for 16 h. After 1 uL of LiveBLAzerTM B/G FRET substrate was added using a Bioraptr Flying Reagent Dispenser (FRD) workstation (Beckman Coulter, Indianapolis, IN, USA), the plates were incubated at room temperature for 2 h, and fluorescence intensity was measured by an Envision plate reader (PerkinElmer, Shelton, CT). For cell viability readout that measures cytotoxicity, 3 ul/well of CellTiter-Glo reagent was added into the assay plates using a FRD. After 30 min incubation at room temperature, the luminescence intensity in the plates was measured using a ViewLux (PerkinElmer) plate reader.
SMILES,Potency,"activity change, negative = cytotoxicity"
Cc1sccc1Br,inactive,–
COC(=O)NN,inactive,–
CN(C(=O)c1c(O)c2ccccc2n(C)c1=O)c1ccccc1,inactive,–
CCO[Si](CCC1CCC2OC2C1)(OCC)OCC (stereo not given),inactive,–
NCCCNCCSP(=O)(O)O,–,6.38% [at 13.2 µM] (inactive)
CCCCCCCCS(=O)(=O)Cl,inactive,–
CCOC(C)(C)C,inactive,–
Cc1ccc(=O)n(-c2ccccc2)c1,inactive,–
c1ccc([C@H]2CN3CCSC3=N2)cc1,inactive,–
CCCN(CCC)CCc1cccc2c1CC(=O)N2,inactive,–
COCCc1ccc(OCC(O)CNC(C)C)cc1 (stereo not given),inactive,–
CC(=O)Nc1ccc(S(N)(=O)=O)cc1,inactive,–
O=c1cc(-c2ccccc2)oc2ccccc12,inactive,–
Cc1cc2c(cc1S(N)(=O)=O)S(=O)(=O)CCC2,inactive,–
NC(=O)COCCN1CCN(C(c2ccccc2)c2ccc(Cl)cc2)CC1 (stereo not given),inactive,–
CCCCOCCOCCOCc1cc2c(cc1CCC)OCO2,inactive,–
C=CCS(=O)(=O)O,inactive,–
CCN1CCC[C@H]1CNC(=O)c1c(O)c(Cl)cc(Cl)c1OC,inactive,–
C=CCCCCCCCCC=O,inactive,–
N[C@@H](C(=O)N[C@@H]1C(=O)N2C(C(=O)O)=C(Cl)CS[C@H]12)c1ccccc1,–,12.3% [at 13.2 µM] (inactive)

SMILES,Potency,"activity change, negative = cytotoxicity"
CCOC(=O)C(=O)OCC,inactive,–
CC/C=C\CCOC(C)=O,inactive,–
c1ccc(CC2=NCCN2)cc1,inactive,–
Cc1ccc(Cl)cc1Cl,inactive,–
O=C(O)CN(CCOCCOCCN(CC(=O)O)CC(=O)O)CC(=O)O,–,7.18% [at 0.55 µM] (inactive)
CCC(C)S (stereo not given),–,8.62% [at 2.7 µM] (inactive)
CC(=O)CC(C)C,inactive,–
Cc1cccn2c(=O)c(-c3nnn[nH]3)cnc12,inactive,–
CC(C)(c1ccc(O)cc1)c1ccc(O)cc1,inactive,–
N=C(N)c1ccccc1,inactive,–
CCOc1ccc(C(=O)OCCN(CC)CC)cc1,inactive,–
Cc1[nH]c(=O)c(C#N)cc1-c1ccc2nccn2c1,inactive,–
CCCCNC(=O)NCCCC,inactive,–
Cn1c(N)c(N=O)c(=O)n(C)c1=O,inactive,–
N=C(N)c1ccc(OCCCOc2ccc(C(=N)N)cc2)cc1,inactive,–
CO[C@]12C[C@@H](COC(=O)c3cncc(Br)c3)CN(C)[C@@H]1Cc1cn(C)c3cccc2c13,inactive,–
NC(CSCC(=O)O)C(=O)O (stereo not given),inactive,–
CCCC(=O)O[C@]1(C(=O)CO)CC[C@H]2[C@@H]3CCC4=CC(=O)CC[C@]4(C)[C@H]3[C@@H](O)C[C@@]21C,inactive,–
COC(=O)c1c(Cl)c(Cl)c(C(=O)OC)c(Cl)c1Cl,inactive,–
CCCCCCOC(=O)CCCCC(=O)OCCCCCC,inactive,–
